Test results as given in PubChem BioAssay AID2428 (Vanderbilt High Throughput Screening Facility, 2010).
Potency and affinity values are given separately. The source made the active and inactive calls.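 How the source made its calls: active means compound whose fitted concentration response curve has an R squared above 0.5; inactive means the rest.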

Molecular target: Muscarinic acetylcholine receptor M3 (Homo sapiens) (UniProt P20309)
Assay: potentiation of ACh response at M3 – cell-based, CHO-K1 hM3, Fluo-4 calcium, ACh EC20, selectivity assay for M1 PAM project, dose response (AID 2428)
Conditions: series mostly up to 30 µM; percent of max ACh response: at the top concentration

Sequence of Muscarinic acetylcholine receptor M3 (Homo sapiens) (P20309 whole entry, looked up): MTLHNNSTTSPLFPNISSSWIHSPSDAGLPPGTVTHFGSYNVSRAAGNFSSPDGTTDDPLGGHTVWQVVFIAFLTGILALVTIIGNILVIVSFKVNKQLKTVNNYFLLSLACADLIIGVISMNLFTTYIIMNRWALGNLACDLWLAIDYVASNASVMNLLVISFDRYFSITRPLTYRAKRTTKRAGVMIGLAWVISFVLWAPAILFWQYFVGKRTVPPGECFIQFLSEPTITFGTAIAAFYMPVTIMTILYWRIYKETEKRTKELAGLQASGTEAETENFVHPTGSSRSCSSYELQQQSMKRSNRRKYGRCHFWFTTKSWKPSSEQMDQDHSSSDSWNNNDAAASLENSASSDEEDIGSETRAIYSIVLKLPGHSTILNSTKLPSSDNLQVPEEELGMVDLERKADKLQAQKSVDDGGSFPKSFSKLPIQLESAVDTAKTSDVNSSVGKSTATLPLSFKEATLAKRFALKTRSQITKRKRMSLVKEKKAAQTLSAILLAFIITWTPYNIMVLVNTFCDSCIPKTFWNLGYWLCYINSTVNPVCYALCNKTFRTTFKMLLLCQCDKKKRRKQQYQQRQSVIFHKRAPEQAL

Percent of max ACh response, inactive:
Cn1cc(-c2cc(F)c(CN3C(=O)C(=O)c4ccccc43)c(F)c2)cn1 15.7%
Cc1cc(NC(=O)CS(=O)(=O)c2cn(Cc3cccc(F)c3)c3ccccc23)no1 4.68%
Cc1cc(NC(=O)CS(=O)(=O)c2cn(Cc3cccc(-c4ccn(C)n4)c3)c3ccccc23)no1 21.3%
Cn1cc(-c2ccc(CN3C(=O)C(=O)c4ccccc43)c(F)c2)cn1 18%
Cc1cc(NC(=O)CS(=O)(=O)c2cn(Cc3ccccc3Cl)c3ccccc23)no1 12.8%
Cc1cc(NC(=O)CS(=O)(=O)c2cn(Cc3cccc(Cl)c3)c3ccccc23)no1 24%
O=C1C(=O)N(Cc2ccc(Oc3ccccc3)cc2)c2ccc(OC(F)(F)F)cc21 29.2%
Cc1cc(NC(=O)CS(=O)(=O)c2cn(Cc3cc(Br)ccc3F)c3ccccc23)no1 2.88%
